Measurements published in PubChem BioAssay (NCI).
About 83,000 compounds went through this panel and 20% of them were active in at least one assay; those are over-represented in the sample as a whole.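 48-hour exposure, single concentration, 96-well plates; percent growth endpoint where 0 means no net growth. Active: below 10.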 Unmarked numbers belong to inactive results. The source made the active and inactive calls.

System: U251 CNS
Test: NCI-60 one-dose screen, 48 h (100 = growth as untreated, 0 = no growth, -100 = all killed)
Conditions: 10 µM unless noted

| SMILES | growth |
| --- | --- |
| Cn1cccc1/C=C1\C(=O)Nc2ccccc21 | 97.7% |
| O=C1N[C@@H]2[C@@H](O)[C@@H](O)[C@H](O)C[C@H]2c2cc3c(c(O)c21)OCCO3 | -14.9% (active) |
| Cc1ccc2[nH]c(-c3ccc(S(C)(=O)=O)cc3)c(/C=N/N=C(N)N)c2c1 | 33.4% |
| CCOC(=O)c1c(C)nc2c(c1N)CC(=O)N2Cc1cc(OC)c(OC)c(OC)c1 | 38.3% |
| COc1ccc2nc(SCC(=O)Nc3ccccc3C)[nH]c2c1 | 93.5% |
| Cc1cc(C)cc(Nc2ccc([N+](=O)[O-])c(NCCN3CCOCC3)n2)c1 | 20.8% |
| Cc1ccc(C)n1/C=C/n1c(C)ccc1C | 109% |
| Oc1c(CN2CCCC2)cc(COCc2ccccc2)c2cccnc12 | 1.08% (active) |
| CCc1cccc(Sc2cc(C(=O)N3Cc4ccc(OCCN(C)C)cc4C3)ccc2O)c1 | 54.9% |
| O=P(O)(O)OCC1OC(n2cnc3c(NCc4ccccc4)ncnc32)C(O)C1O (stereo unspecified) | 47.3% |
| C=CCN=C(N)SCCCCCCSC(N)=NCC=C | 87.4% |
| COc1ccc(Cn2cc(C(=O)N=Nc3c(O)[nH]c4c(Cl)cccc34)nn2)cc1 | 102% |
| O=C(Nc1ccccc1)c1sc(-c2ccccc2)cc1O | 98.5% |
| CS(=O)(=O)Nc1cc(-c2ccc3ncnc(Nc4ccc5c(cnn5Cc5cccnc5)c4)c3c2)cnc1Cl | 55.4% |
| CC1(C)CC[C@]2(C(=O)O)CC[C@]3(C)C(=CC[C@@H]4[C@@]5(C)C[C@@H](Cc6cn([C@@H]7O[C@H](CO)[C@@H](O)[C@H](O)[C@H]7O)nn6)[C@H](O)C(C)(C)[C@@H]5CC[C@]43C)[C@@H]2C1 | 92% |
| CCN1C(=O)N(CC)C2C1NN=c1s/c(=C\c3ccccc3Br)c(=O)n12 (stereo unspecified) | 5.61% (active) |
| Cc1ccc(Nc2nc(-c3ccc(F)cc3)c(C#N)c(=O)n2C)cc1 | 68.2% |
| N#Cc1c(N2CCOCC2)nc(=S)[nH]c1-c1ccccc1 | 78.5% |
| COc1cccc(/C=C/C(=O)c2cc3c(N)c(C(=O)Nc4ccccc4C)sc3nc2C)c1 | 7.49% (active) |
| COc1ccc(C2=NN(C(C)=O)C(c3ccc(Oc4ccnc5cc(Cl)ccc45)c(OC)c3)C2)cc1 (stereo unspecified) | 45.7% |
| CCOC(=O)C/C(=N\Nc1cc(=O)[nH]c2ccc(Cl)cc12)C(=O)OCC | 107% |
| COC(=O)C1=C(C)NC(C)=C(C(=O)OCC(C)C)C1c1ccccc1[N+](=O)[O-] (stereo unspecified) | 68.8% |
| Cc1ccc(S(=O)(=O)n2cc(C3C(Cl)C(=O)N3c3ccc(N4CCOCC4=O)cc3)c3ccccc32)cc1 (stereo unspecified) | 48.7% |
| CS(=O)(=O)Nc1cncc(-c2ccc3ncnc(Nc4ccc(F)c(Cl)c4)c3c2)c1 | 8.79% (active) |
| N=C(N)c1ccc(-c2ccc(-c3ccc(F)cc3)s2)s1 | -89.7% (active) |
| CCN(CC)c1ccc(/C=N/NC(=O)c2ccc(Nc3ccnc(C(F)(F)F)c3)cc2)c(O)c1 | 14% |
